# Test results taken from PubChem BioAssay.
# For some assays here: Measured potencies and affinities stand elsewhere. Activity calls are given as the source filed them.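 How the source made its calls, unless noted: active means calcium signal cut by more than 3 SD below the full-agonist control yet still positive, in both repeats and the earlier primary screen; inactive means the rest.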
# Key:
# [1] = tested on: TRPC4 beta (transient receptor potential cation channel C4), mouse; assay: TRPC4 cation channel opening, retest – cell-based, Fluo4 calcium, HEK293 TRPC4beta/mu-opioid, duplicates, 10 µM, confirmation (AID 2426;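 active means fluorescence ratio normalized to control raised more than 50% in primary screen plus both repeat runs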;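 on activation: percent rise of integrated ratio over buffer wells lacking compound which define 0%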); settings: Fluo4 calcium fluorescence, at 10 µM; active compounds read high
# [2] = tested on: transient receptor potential cation channel C4 beta (TRPC4), mouse; assay: TRPC4 cation channel opening, second retest – cell-based, second round, Fluo4, HEK293 TRPC4beta/mu-opioid, 1 µM, confirmation (AID 2461;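 active means primary screen active and over 50% activation in each of two duplicate runs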;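 on activation: 0% = wells without test compound as baseline of integrated fluorescence ratio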); settings: Fluo4 calcium fluorescence, at 1 µM; active compounds read high
# [3] = tested on: TRPC4 (transient receptor potential cation channel C4 beta), mouse; assay: potentiation of DAMGO EC20 TRPC4 response – cell-based, second round, Fluo-4, HEK293 TRPC4beta/mu-opioid, 1 µM, confirmation (AID 2554;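 active means primary screen hit whose fluorescence ratio, in both repeats, exceeds the weak agonist control mean by 3 SD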); settings: DAMGO EC20, Fluo-4 calcium flux, at 1 µM; active compounds read high
# [4] = tested on: TRPC4 beta (transient receptor potential cation channel C4), mouse; assay: potentiation of DAMGO EC20 TRPC4 response – cell-based, Fluo-4, HEK293 TRPC4beta/mu-opioid, confirmation (AID 2555;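 active means primary screen hit whose calcium fluorescence ratio, in both repeats, exceeds the weak agonist control mean by 3 SD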); settings: DAMGO EC20, Fluo-4 calcium flux, at 10 µM; active compounds read high
# [5] = target: Short transient receptor potential channel 4 (Mus musculus) (UniProt Q9QUQ5); assay: blockers of DAMGO-evoked TRPC4 calcium flux – cell-based, Fluo4, HEK293 TRPC4beta/mu-opioid, confirmation (AID 2636); settings: at 10 µM; active compounds read high
# Short transient receptor potential channel 4 (Mus musculus), sequence (Q9QUQ5 whole entry, looked up): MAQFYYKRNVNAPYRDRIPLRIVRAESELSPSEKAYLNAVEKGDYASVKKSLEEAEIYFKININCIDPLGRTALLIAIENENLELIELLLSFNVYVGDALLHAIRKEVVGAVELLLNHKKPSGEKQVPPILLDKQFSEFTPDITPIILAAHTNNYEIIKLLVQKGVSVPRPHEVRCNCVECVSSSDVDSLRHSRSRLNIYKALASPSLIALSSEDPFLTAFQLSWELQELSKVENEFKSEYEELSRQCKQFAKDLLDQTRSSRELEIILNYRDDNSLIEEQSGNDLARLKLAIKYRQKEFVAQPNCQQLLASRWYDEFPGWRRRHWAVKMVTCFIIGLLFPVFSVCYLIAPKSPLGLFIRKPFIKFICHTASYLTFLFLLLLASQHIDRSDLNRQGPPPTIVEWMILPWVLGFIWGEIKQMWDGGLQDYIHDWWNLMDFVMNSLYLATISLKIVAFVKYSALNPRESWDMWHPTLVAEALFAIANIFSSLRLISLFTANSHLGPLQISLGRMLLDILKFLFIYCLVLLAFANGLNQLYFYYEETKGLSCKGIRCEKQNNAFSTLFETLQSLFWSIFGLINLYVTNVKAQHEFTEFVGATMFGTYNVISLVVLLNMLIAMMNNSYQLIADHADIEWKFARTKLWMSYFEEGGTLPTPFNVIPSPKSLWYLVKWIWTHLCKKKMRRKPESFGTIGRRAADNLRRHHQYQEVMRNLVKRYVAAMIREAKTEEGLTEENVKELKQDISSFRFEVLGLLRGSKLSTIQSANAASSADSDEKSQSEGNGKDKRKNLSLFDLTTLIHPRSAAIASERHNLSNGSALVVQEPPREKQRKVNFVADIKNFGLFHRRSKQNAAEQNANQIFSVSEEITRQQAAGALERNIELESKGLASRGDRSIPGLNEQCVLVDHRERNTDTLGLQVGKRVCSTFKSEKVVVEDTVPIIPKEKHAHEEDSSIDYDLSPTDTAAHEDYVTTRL
# [6] = target: Short transient receptor potential channel 4 (Mus musculus) (UniProt Q9QUQ5); assay: blockers of DAMGO-evoked TRPC4 calcium flux – cell-based, second round, Fluo4, HEK293 TRPC4beta/mu-opioid, 1 µM, confirmation (AID 2637;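 active means calcium signal ratio cut to more than 3 SD under the fully stimulated control mean yet still positive, in both repeats and the primary screen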); settings: at 1 µM; active compounds read high
# [7] = target: Short transient receptor potential channel 4 (Mus musculus) (UniProt Q9QUQ5); assay: calcium entry via TRPC4 opening agents – cell-based, HEK293 TRPC4/mu-opioid, Fluo-4 calcium, dose response (AID 434937;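 active means primary screen activator hit with a dose response curve and TRPC4 channel activation at any tested dose; inactive means no activation, no dose response, or not a primary hit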)
# [8] = target: Short transient receptor potential channel 4 (Mus musculus) (UniProt Q9QUQ5); assay: block of DAMGO-driven TRPC4 calcium entry – cell-based, HEK293 TRPC4/mu-opioid, Fluo-4 calcium, dose response (AID 434942;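 active means primary screen inhibitor hit that blocks the TRPC4 channel at some tested dose, yielding a dose curve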)
# [9] = target: Short transient receptor potential channel 6 (Mus musculus) (UniProt Q61143); assay: TRPC6 blockade by TRPC4 inhibitor hits – cell-based, HEK293, membrane potential dye, duplicate, selectivity assay for TRPC4 inhibitor project, confirmation (AID 434948;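 active means active in primary screen and both duplicates, each dropping signal beyond three positive-control SD with fluorescence still positive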); settings: HEK293 TRPC6, membrane potential dye fluorescence, at 10 µM, stimulated with maximal-effect acetylcholine; active compounds read high
# Short transient receptor potential channel 6 (Mus musculus), sequence (Q61143 whole entry, looked up): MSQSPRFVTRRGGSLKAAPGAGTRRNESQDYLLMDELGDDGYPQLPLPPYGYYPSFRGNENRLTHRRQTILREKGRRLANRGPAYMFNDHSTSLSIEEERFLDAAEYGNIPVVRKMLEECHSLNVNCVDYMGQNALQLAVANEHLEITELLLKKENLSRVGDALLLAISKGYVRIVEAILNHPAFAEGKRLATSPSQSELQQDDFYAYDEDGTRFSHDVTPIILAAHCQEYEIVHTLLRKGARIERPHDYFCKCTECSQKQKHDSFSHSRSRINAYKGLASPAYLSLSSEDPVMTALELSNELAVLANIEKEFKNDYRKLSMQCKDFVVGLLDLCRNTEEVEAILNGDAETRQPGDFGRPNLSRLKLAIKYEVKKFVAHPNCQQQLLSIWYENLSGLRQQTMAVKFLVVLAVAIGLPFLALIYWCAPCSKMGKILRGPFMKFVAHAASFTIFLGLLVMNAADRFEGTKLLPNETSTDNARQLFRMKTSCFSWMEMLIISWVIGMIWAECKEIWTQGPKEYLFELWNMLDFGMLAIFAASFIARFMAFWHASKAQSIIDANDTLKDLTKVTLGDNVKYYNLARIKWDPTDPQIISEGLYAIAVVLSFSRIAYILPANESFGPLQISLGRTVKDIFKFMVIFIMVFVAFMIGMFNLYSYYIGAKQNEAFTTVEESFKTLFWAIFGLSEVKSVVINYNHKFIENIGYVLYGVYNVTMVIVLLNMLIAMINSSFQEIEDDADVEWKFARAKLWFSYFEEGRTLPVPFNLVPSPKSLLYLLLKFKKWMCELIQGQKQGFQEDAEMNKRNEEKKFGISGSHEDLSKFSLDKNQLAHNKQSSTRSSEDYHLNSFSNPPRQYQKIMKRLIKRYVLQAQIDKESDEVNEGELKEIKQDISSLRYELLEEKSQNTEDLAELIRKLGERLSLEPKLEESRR
# [10] = target: Short transient receptor potential channel 6 (Mus musculus) (UniProt Q61143); assay: TRPC6 opening by TRPC4 activator hits – cell-based, HEK293, membrane potential dye, duplicate, selectivity assay for TRPC4 activator project, confirmation (AID 434950;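 active means membrane potential signal rise above negative control mean plus 3 SD in both duplicates, also active in the earlier TRPC4 screen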;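 on activation: 0% = buffer only wells and 100% = acetylcholine maximal-effect wells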); settings: HEK293 TRPC6, membrane potential fluorescence, at 10 µM; activation: active compounds read high; outcome: activation
# [11] = target: Short transient receptor potential channel 6 (Mus musculus) (UniProt Q61143); assay: positive modulators of mouse TRPC6 channel – HEK293 cells, membrane potential dye, duplicate, selectivity assay for TRPC4 potentiator project, confirmation (AID 434952;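 active means compound raising the membrane signal above positive-control mean plus 3 SD in both repeats, and a primary screen hit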); settings: HEK293 TRPC6, membrane potential dye fluorescence, at 10 µM, maximal acetylcholine added after compound; active compounds read high
# [12] = target: Short transient receptor potential channel 4 (Mus musculus) (UniProt Q9QUQ5); assay: calcium flux activators in TRPC4/5HT1a cells, counter-screen for TRPC4 activator project, cell-based, second counter screen, HEK293 TRPC4/5HT1a, Fluo-4 (AID 434977;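 active means calcium signal rise above buffer-control mean plus 5 SD in both duplicates, and also a hit in the primary screen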;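 on activation: plate controls were assay buffer for no effect and maximal serotonin response for full effect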); settings: Fluo-4 calcium flux, at 10 µM; active compounds read high
# [13] = serotonin-gated TRPC4 signal block – cell-based, second counter screen, HEK293 TRPC4/5HT1a, Fluo-4, counter-screen for TRPC4 inhibitor project, confirmation (AID 434978;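 active means primary screen active whose calcium signal fell more than 3 SD beyond the full-serotonin control mean in both duplicate plates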;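 further: serotonin given first at submaximal then at maximal dose after compound preincubation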); settings: Fluo-4 calcium flux, at 10 µM, serotonin added to trigger calcium flux; active compounds read high
# [14] = tested on: TRPC4 (mouse), co-expressed with 5HT1a in HEK293; assay: enhancement of serotonin-evoked TRPC4 response – cell-based, second counter screen, HEK293 TRPC4/5HT1a, Fluo-4, counter-screen for TRPC4 potentiator project, confirmation (AID 434979;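 active means signal rise over 3 SD above mean of control wells given weak agonist, in both repeats and first screen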); settings: Fluo-4 calcium flux, at 10 µM, serotonin added at its EC20 dose; active compounds read high
# [15] = nonspecific calcium rise without TRPC4 – cell-based, HEK293 mu-opioid receptor line, counter-screen for TRPC4 activator project, confirmation (AID 449723;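 active means hit in primary screen, with calcium signal over 5 SD above buffer well mean in both duplicates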;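 further: counter screen cells carry the mu-opioid receptor alone and lack TRPC4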); settings: HEK293 mu-opioid cells, Fluo-4 calcium fluorescence, at 10 µM; active compounds read high
# [16] = nonspecific potentiation of DAMGO calcium response – cell-based, HEK293 mu-opioid receptor line, counter-screen for TRPC4 allosteric potentiator project, confirmation (AID 449724;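 active means calcium signal rise more than 3 SD above the low-dose agonist control mean, in both duplicate plates and the primary screen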); settings: HEK293 mu-opioid receptor cells, Fluo-4 calcium flux, at 10 µM, compound added before EC20 DAMGO stimulus; active compounds read high
# [17] = target: Short transient receptor potential channel 4 (Mus musculus) (UniProt Q9QUQ5); assay: potentiation of DAMGO-evoked TRPC4 calcium signal – cell-based, HEK293 TRPC4/mu-opioid, Fluo-4 calcium, EC20 DAMGO, dose response (AID 434941;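 active means earlier screen potentiator hit that boosts the TRPC4 ion channel at some dose, with a dose response; inactive means no potentiation, no dose response, or not a prior hit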;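 further: calcium entry triggered by an EC20 dose of DAMGO at the co-expressed mu-opioid receptor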)
structure (smiles),measurement,setting,value
CCOc1ccc(-n2c(SCC(=O)O)nc3sc4c(c3c2=O)CCCC4)cc1,outcome,[1],inactive
same,outcome,[2],inactive
same,outcome,[3],inactive
same,outcome,[4],inactive
same,outcome,[5],inactive
same,outcome,[6],inactive
same,outcome,[7],inactive
same,outcome,[8],inactive
same,outcome,[9],inactive
same,outcome,[10],inactive
same,outcome,[11],inactive
same,outcome,[12],inactive
same,outcome,[13],inactive
same,potentiation,[14],16.4% (active)
same,outcome,[15],inactive
same,outcome,[16],inactive
Cc1ccc(C(C)C)cc1OCCCCN1CCCC1,outcome,[1],inactive
same,outcome,[2],inactive
same,potentiation,[3],15% (active)
same,potentiation,[4],12% (active)
same,outcome,[5],inactive
same,outcome,[6],inactive
same,outcome,[7],inactive
same,outcome,[8],inactive
same,outcome,[9],inactive
same,outcome,[10],inactive
same,outcome,[11],inactive
same,outcome,[12],inactive
same,outcome,[13],inactive
same,potentiation,[14],6.54% (active)
same,outcome,[15],inactive
same,outcome,[16],inactive
CCCN(CCC(=O)Nc1cc(OC)cc(OC)c1)CC1CC1,activation,[1],180% (active)
same,activation,[2],69% (active)
same,outcome,[3],inactive
same,outcome,[4],inactive
same,outcome,[5],inactive
same,outcome,[6],inactive
same,outcome,[17],inactive
same,outcome,[8],inactive
same,outcome,[9],inactive
same,activation,[10],49% (active)
same,outcome,[11],inactive
same,activation,[12],54.9% (active)
same,outcome,[13],inactive
same,outcome,[14],inactive
same,outcome,[15],inactive
same,outcome,[16],inactive
Cc1sc2ncnc(NCC(c3ccco3)N(C)C)c2c1C (configuration not stated),activation,[1],202% (active)
same,activation,[2],116% (active)
same,outcome,[3],inactive
same,outcome,[4],inactive
same,outcome,[5],inactive
same,outcome,[6],inactive
same,outcome,[17],inactive
same,outcome,[8],inactive
same,outcome,[9],inactive
same,outcome,[10],inactive
same,outcome,[11],inactive
same,activation,[12],91.1% (active)
same,outcome,[13],inactive
same,outcome,[14],inactive
same,outcome,[15],inactive
same,outcome,[16],inactive
O=C(Nc1ccccc1)C1=C[C@H](C2CCCCC2)C[C@H](OCc2ccc(CO)cc2)O1,outcome,[1],inactive
same,outcome,[2],inactive
same,outcome,[3],inactive
same,potentiation,[4],85% (active)
same,outcome,[5],inactive
same,outcome,[6],inactive
same,outcome,[7],inactive
same,outcome,[8],inactive
same,outcome,[9],inactive
same,outcome,[10],inactive
same,outcome,[11],inactive
same,outcome,[12],inactive
same,outcome,[13],inactive
same,potentiation,[14],124% (active)
same,outcome,[15],inactive
same,outcome,[16],inactive
O=C(O)CCNc1nc(-c2ccccc2)c2cc(Br)ccc2n1,outcome,[1],inactive
same,outcome,[2],inactive
same,potentiation,[3],11% (active)
same,outcome,[4],inactive
same,outcome,[5],inactive
same,outcome,[6],inactive
same,outcome,[7],inactive
same,outcome,[8],inactive
same,outcome,[9],inactive
same,outcome,[10],inactive
same,outcome,[11],inactive
same,outcome,[12],inactive
same,outcome,[13],inactive
same,potentiation,[14],24.1% (active)
same,outcome,[15],inactive
same,outcome,[16],inactive
CC(C)c1c(O)nc(SCCN(C)C)[nH]c1=O,outcome,[1],inactive
same,outcome,[2],inactive
same,potentiation,[3],13% (active)
same,potentiation,[4],27% (active)
same,outcome,[5],inactive
same,outcome,[6],inactive
same,outcome,[7],inactive
same,outcome,[8],inactive
same,outcome,[9],inactive
same,outcome,[10],inactive
same,outcome,[11],inactive
same,outcome,[12],inactive
same,outcome,[13],inactive
same,potentiation,[14],57.7% (active)
same,outcome,[15],inactive
same,outcome,[16],inactive
CCSC1=N/C(=C\c2ccc(OC)cc2)C(=O)N1,outcome,[1],inactive
same,outcome,[2],inactive
same,outcome,[3],inactive
same,outcome,[4],inactive
same,outcome,[5],inactive
same,outcome,[6],inactive
same,outcome,[7],inactive
same,outcome,[8],inactive
same,outcome,[9],inactive
same,outcome,[10],inactive
same,outcome,[11],inactive
same,outcome,[12],inactive
same,outcome,[13],inactive
same,outcome,[14],inactive
same,outcome,[15],inactive
same,outcome,[16],inactive
O=[N+]([O-])c1ccc(/C=N/Nc2nc(N3CCCCC3)nc(N3CCCCC3)n2)o1,outcome,[1],inactive
same,outcome,[2],inactive
same,outcome,[3],inactive
same,potentiation,[4],21% (active)
same,outcome,[5],inactive
same,outcome,[6],inactive
same,outcome,[7],inactive
same,outcome,[8],inactive
same,outcome,[9],inactive
same,outcome,[10],inactive
same,outcome,[11],inactive
same,outcome,[12],inactive
same,outcome,[13],inactive
same,potentiation,[14],59.2% (active)
same,outcome,[15],inactive
same,outcome,[16],inactive
CC1=C(C(=O)NCc2ccccc2)C(c2cc(Br)cc(Br)c2OC(C)C)NC(=O)N1 (configuration not stated),outcome,[1],inactive
same,outcome,[2],inactive
same,outcome,[3],inactive
same,potentiation,[4],28% (active)
same,outcome,[5],inactive
same,outcome,[6],inactive
same,outcome,[7],inactive
same,outcome,[8],inactive
same,outcome,[9],inactive
same,outcome,[10],inactive
same,outcome,[11],inactive
same,outcome,[12],inactive
same,outcome,[13],inactive
same,potentiation,[14],11.7% (active)
same,outcome,[15],inactive
same,outcome,[16],inactive
O=C(NCc1ccccc1)C1=C[C@H](c2ccc(C(F)(F)F)cc2)C[C@H](OCc2ccc(CO)cc2)O1,outcome,[1],inactive
same,outcome,[2],inactive
same,outcome,[3],inactive
same,potentiation,[4],51% (active)
same,outcome,[5],inactive
same,outcome,[6],inactive
same,outcome,[7],inactive
same,outcome,[8],inactive
same,outcome,[9],inactive
same,outcome,[10],inactive
same,outcome,[11],inactive
same,outcome,[12],inactive
same,outcome,[13],inactive
same,potentiation,[14],111% (active)
same,outcome,[15],inactive
same,outcome,[16],inactive
Cc1ccn(CC(=O)NC2CCCN(Cc3ccc(CC(C)C)cc3)C2)n1 (configuration not stated),activation,[1],170% (active)
same,outcome,[2],inactive
same,outcome,[3],inactive
same,outcome,[4],inactive
same,outcome,[5],inactive
same,outcome,[6],inactive
same,outcome,[17],inactive
same,outcome,[8],inactive
same,outcome,[9],inactive
same,activation,[10],61% (active)
same,outcome,[11],inactive
same,activation,[12],50.5% (active)
same,outcome,[13],inactive
same,outcome,[14],inactive
same,outcome,[15],inactive
same,outcome,[16],inactive
COc1cccc(C(=O)NC2CCCN(C3Cc4ccccc4C3)C2)c1OC (configuration not stated),activation,[1],132% (active)
same,outcome,[2],inactive
same,outcome,[3],inactive
same,outcome,[4],inactive
same,outcome,[5],inactive
same,outcome,[6],inactive
same,outcome,[17],inactive
same,outcome,[8],inactive
same,outcome,[9],inactive
same,activation,[10],57.5% (active)
same,outcome,[11],inactive
same,activation,[12],82.8% (active)
same,outcome,[13],inactive
same,outcome,[14],inactive
same,outcome,[15],inactive
same,outcome,[16],inactive
Cc1cccn2c(CNCCc3ccccn3)c(C(=O)N3CCOCC3)nc12,activation,[1],184% (active)
same,activation,[2],55% (active)
same,outcome,[3],inactive
same,outcome,[4],inactive
same,outcome,[5],inactive
same,outcome,[6],inactive
same,outcome,[17],inactive
same,outcome,[8],inactive
same,outcome,[9],inactive
same,activation,[10],46.5% (active)
same,outcome,[11],inactive
same,activation,[12],57.2% (active)
same,outcome,[13],inactive
same,outcome,[14],inactive
same,outcome,[15],inactive
same,outcome,[16],inactive
COc1ccccc1/C=C/CN1CCCC(CCC(=O)NCc2ccccc2F)C1 (configuration not stated),activation,[1],98% (active)
same,activation,[2],51% (active)
same,outcome,[3],inactive
same,outcome,[4],inactive
same,inhibition,[5],53% (active)
same,outcome,[6],inactive
same,outcome,[17],inactive
same,outcome,[8],inactive
same,outcome,[9],inactive
same,activation,[10],44% (active)
same,outcome,[11],inactive
same,activation,[12],32.5% (active)
same,outcome,[13],inactive
same,outcome,[14],inactive
same,outcome,[15],inactive
same,outcome,[16],inactive
Clc1cc(Cl)cc(C2=NC(Cc3ccccc3)CO2)c1 (configuration not stated),activation,[1],110% (active)
same,outcome,[2],inactive
same,outcome,[3],inactive
same,outcome,[4],inactive
same,outcome,[5],inactive
same,outcome,[6],inactive
same,outcome,[17],inactive
same,outcome,[8],inactive
same,outcome,[9],inactive
same,activation,[10],25% (active)
same,outcome,[11],inactive
same,activation,[12],30.6% (active)
same,outcome,[13],inactive
same,outcome,[14],inactive
same,outcome,[15],inactive
same,outcome,[16],inactive
Fc1ccc(-n2cc(CNCCc3cccnc3)c(-c3ccccc3Cl)n2)cc1,activation,[1],153% (active)
same,outcome,[2],inactive
same,outcome,[3],inactive
same,outcome,[4],inactive
same,outcome,[5],inactive
same,outcome,[6],inactive
same,outcome,[17],inactive
same,outcome,[8],inactive
same,outcome,[9],inactive
same,activation,[10],31% (active)
same,outcome,[11],inactive
same,outcome,[12],inactive
same,outcome,[13],inactive
same,outcome,[14],inactive
same,outcome,[15],inactive
same,outcome,[16],inactive
